Source: PubChem (Broad Institute)
The full list was thinned out, with hits kept by preference.
DUX4 txn inh – DUX4-mediated transcription inhibition. 293T-iDUX4 ZSCAN4-Gaussia luciferase reporter, 24 h; stronger effect = lower value. activity change, negative = inhibition, % (concentration not given with the values). 37,000 compounds, 0.8% hits;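 active = mean inhibition of at least 10% in the main channel, exceeding the control channel by a set limit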;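 note: 0% = median of neutral control wells and -100% = median of positive control wells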
* hit, by the source's call; ! = a repeat was not active.

SMILES | DUX4 txn inh
COC(=O)[C@H]1[C@H](CO)[C@H]2Cn3c(ccc(-c4cccnc4)c3=O)[C@@H]1N2S(=O)(=O)c1ccccc1C | -2
COC(=O)[C@@H]1[C@@H](CO)[C@@H]2Cn3c(ccc(-c4cncnc4)c3=O)[C@H]1N2S(=O)(=O)c1ccccc1C | -17*
O=C(Cc1ccncc1)N1CCCCN2[C@H](CO)[C@H](c3ccc(-c4ccncc4)cc3)[C@@H]2C1 | 12
C/C=C/c1ccc(C2[C@@H]3CN(Cc4ccccn4)C[C@H]2N3)cc1 (stereo not given in full) | -2
C/C=C/c1ccc(C2[C@@H]3CN(C(=O)C4CCCC4)C[C@H]2N3)cc1 (stereo not given in full) | 12
N#Cc1ccc(-c2ccc([C@@H]3[C@@H](CO)N4CCCCN(C(=O)Cc5ccccc5)C[C@H]34)cc2)cc1 | 5
C/C=C/c1ccc(C2[C@@H]3CN(C(C)=O)C[C@H]2N3)cc1 (stereo not given in full) | -21*!
COC(=O)[C@H]1[C@H](CO)[C@H]2Cn3c(ccc(-c4ccccc4F)c3=O)[C@@H]1N2CC1CCCC1 | -7
CCCNC(=O)[C@H]1[C@H](CO)[C@H]2Cn3c(cccc3=O)[C@@H]1N2CCC | -4
O=C(Cc1ccccc1)N1CCCCN2[C@H](CO)[C@@H](c3ccc(C#CC4(O)CCCC4)cc3)[C@H]2C1 | -6
